The OligoGym collection

target: PHF23; assay: pooled miR-30 sensor sort-seq; sequence = guide strand; settings: shRNA
Also: reference of the scale not given here.

| Sequence | sensor-assay potency score (higher = more potent) |
| --- | --- |
| TTCTTAATCTTAGCACAGGAGA | -1.04 |
| TTCTTGCTCTTCTTGATTCGAG | -0.558 |
| TTTAACTTCCGCTTCTTGCTCT | 0.601 |

target: PHF8; assay: as above; settings: shRNA

| Sequence | sensor-assay potency score (higher = more potent) |
| --- | --- |
| TTGAGCTGCATCTCGATGTTAA | -0.768 |
| TTTGTCAGAACCAACATAGTGT | 0.088 |
| TTTGCTATCTTGGTTCGCCGAG | -0.492 |
| TTGCTTTCTGGAAAGAGCCTGT | -0.163 |
| TTGGATAAACTCTTCACCCTTT | 0.593 |
| TTCTGCTTGAACGATGACCTGT | 0.147 |
| AACACTTGTAGCACTTGTCCAC | -0.0267 |
| TTGCTATCTTGGTTCGCCGAGA | -0.723 |
| TTTCACAAAATCACCAAGCTTC | 0.0269 |
| TTCAACACCAACACAACTGCCA | 0.225 |
| TCACACTCGATCATGAAGCGGG | 0.234 |
| TTCCAAACTAATGACATTGAGG | -0.716 |

target: PIK3AP1; assay: as above; settings: shRNA

| Sequence | sensor-assay potency score (higher = more potent) |
| --- | --- |
| AAGTCTAGGAACTCCTCGCTGT | 0.0251 |
| TACTCGTCGATGAACTGCCGCA | -0.193 |
| TTCTTCAGTCCATACTTCGCAG | -0.885 |
| TTCGATTAAGTCTTCATCCTTT | 0.829 |
| TAGCCGTTTAAGATTTTCCTGC | -0.144 |
| TTTAATGTGACTCTTGAGCATG | -0.893 |
| TTGCCTTCTAAAAACTTGCGGA | -0.361 |
| TTAAGGTCAACAGTCATGCTAT | -0.337 |
| TTCCTCTTTAATGTGACTCTTG | -0.151 |
| TTGTCATCATATCTTCTTCTTC | -0.605 |
| TAGACGATGAGGATGTCGCATC | -0.908 |
| TTACTTGTGCTACTTGCTGTGC | -0.439 |

target: PIK3R4; assay: as above; settings: shRNA

| Sequence | sensor-assay potency score (higher = more potent) |
| --- | --- |
| TTGTCTCGCACATACTGCCTAA | -0.86 |
| TAATAGCTTACAACCATCTTTT | -0.784 |
| TTATTTTCATATCTGAGCCAGC | -0.787 |
| TTTTATTTAGCACTTGTTCAGG | -0.266 |
| TAGCAAAGTAACAACTTTCTGC | 0.5 |
| TTACAGTAGACATCAGCTGTAC | 0.0221 |
| TTCAATTTTATTTAGCACTTGT | 0.585 |
| TAAACTAGTCAAGTACATCTTA | 0.418 |
| TTCCTTTAAAACACTGAGCAGA | -0.752 |
| TTTTGTAGCAGTCCTAACTGGC | -0.0245 |
| TATCTGAAAAATAACTCTCTAC | -0.529 |
